This passage reports Potency and ratio activity, negative = inhibition results from PubChem BioAssay (NCATS).

In one experiment the test system is AA1029. Briefly: qHTS profiling for inhibitors of Plasmodium falciparum proliferation (AID 504749).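 For activity, negative = inhibition: 0% = DMSO vehicle and full inhibition = artemisinin control.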 Note: nearly all actives have a fitted effect of over 60% in size. Particulars: P. falciparum in erythrocytes, SYBR Green DNA, 72 h; series mostly up to 28.7 µM. In short, it runs like this: (§1)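 SYBR Green fluorescence of parasite DNA, read after lysis and overnight dark incubation, measured growth over 72 h in erythrocyte culture at 0.3% parasitemia and 2.5% hematocrit. Data normalised to DMSO and 0.29 uM artemisinin, with plate-drift correction.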
For orientation: Quantitative high-throughput screening tests each substance at several concentrations.

The next experiment concerns AS120. The description is as above. The following applies: P. falciparum in erythrocytes, SYBR Green DNA, 72 h; series mostly up to 28.7 µM. In short, it runs like this:
as §1

In a further experiment the test system is ATS189. Described as above. The following applies: P. falciparum in erythrocytes, SYBR Green DNA, 72 h; series mostly up to 28.7 µM. In short, it runs like this:
as §1

The next experiment has as its system C2A. Described as above. The following applies: P. falciparum in erythrocytes, SYBR Green DNA, 72 h; series mostly up to 28.7 µM. The gist of the method:
as §1

A further experiment has as its system CP194. The description is as above. Particulars: P. falciparum in erythrocytes, SYBR Green DNA, 72 h; series mostly up to 28.7 µM. The gist of the method:
as §1

A further experiment relates to CP201. The description is as above. The following applies: P. falciparum in erythrocytes, SYBR Green DNA, 72 h; series mostly up to 28.7 µM. In short, it runs like this: as §1
Another experiment has as its system CP203. The experiment is described as above. The following applies: P. falciparum in erythrocytes, SYBR Green DNA, 72 h; series mostly up to 28.7 µM. In short, it runs like this: as §1
The next experiment concerns CP217. The description is as above. The following applies: P. falciparum in erythrocytes, SYBR Green DNA, 72 h; series mostly up to 28.7 µM. The gist of the method:
as §1

The next experiment concerns CP237. The experiment is described as above. The following applies: P. falciparum in erythrocytes, SYBR Green DNA, 72 h; series mostly up to 28.7 µM. In short, it runs like this:
as §1

Another experiment deals with CP250. The description is as above. The following applies: P. falciparum in erythrocytes, SYBR Green DNA, 72 h; series mostly up to 28.7 µM. In short, it runs like this:
as §1

For the next experiment, the system named is CP256. The description is as above. The following applies: P. falciparum in erythrocytes, SYBR Green DNA, 72 h; series mostly up to 28.7 µM. In short, it runs like this:
as §1

Another experiment deals with CP268. Described as above. Particulars: P. falciparum in erythrocytes, SYBR Green DNA, 72 h; series mostly up to 28.7 µM. The gist of the method:
as §1

Another experiment has as its system CP297. The experiment is described as above. The following applies: P. falciparum in erythrocytes, SYBR Green DNA, 72 h; series mostly up to 28.7 µM. The gist of the method:
as §1

A further experiment relates to CP305. The description is as above. The following applies: P. falciparum in erythrocytes, SYBR Green DNA, 72 h; series mostly up to 28.7 µM. In short, it runs like this: as §1
In a further experiment the test system is CP325. The description is as above. The following applies: P. falciparum in erythrocytes, SYBR Green DNA, 72 h; series mostly up to 28.7 µM. In short, it runs like this: as §1
Another experiment has as its system HB3. The description is as above. The following applies: P. falciparum in erythrocytes, SYBR Green DNA, 72 h; series mostly up to 28.7 µM. The gist of the method: as §1
The subject of the next experiment is PC15. Described as above. Particulars: P. falciparum in erythrocytes, SYBR Green DNA, 72 h; series mostly up to 28.7 µM. The gist of the method:
as §1

In a further experiment the test system is PC49. The experiment is described as above. Particulars: P. falciparum in erythrocytes, SYBR Green DNA, 72 h; series mostly up to 28.7 µM. In short, it runs like this:
as §1

A further experiment has as its system TAB109. The description is as above. The following applies: P. falciparum in erythrocytes, SYBR Green DNA, 72 h; series mostly up to 28.7 µM. The gist of the method: as §1
Experiment [1] can be described thus: S16 Schwann cell PMP22 intronic element beta-lactamase assay (AID 624044; calls by dose curve; note: nearly all actives have a fitted effect of over 15% in size;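 for ratio activity, negative = inhibition: 0% = DMSO and -100% = potassium clavulanate positive control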). Particulars: S16 rat Schwann cells, PMP22 element beta-lactamase FRET, 24 h. The gist of the method:
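Beta-lactamase reporter under a PMP22 intronic regulatory element in stable S16 rat Schwann cells; 24 h compound exposure. 460 nm blue signal normalized between DMSO (0%) and potassium clavulanate, with 535 nm FRET tracking viability; curves classed by r2 and response.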

The mark [2] stands for this setting: ratio activity, negative = inhibition: at 38.3 µM (top of the series).

Molecules are shown by their SMILES. Results filed as inconclusive are left out. The source holds several records for some structures; these can differ, active in one and inactive in another. A number with no mark means an inactive call. Activity calls are given as the source filed them. Unless noted, calls come from the whole dose curve; as a rule, active = well fitted inhibition curve with a large enough effect; inconclusive = small, poorly fitted or top-dose-only effect; inactive = flat fitted curve, though single readings scatter.
Potency is the fitted concentration of half-maximal effect.

On to `CCCSS/C(CCO)=C(/C)N(C=O)Cc1cnc(C)nc1N`, for which the Potency result in the experiment on AA1029, with AS120, in the experiment on ATS189, in the experiment on C2A, in the experiment with CP194 and in the experiment with CP201 was “inactive” throughout. Besides, the Potency result with CP203, in the experiment with CP217, in the experiment with CP237, in the experiment with CP250, in the experiment with CP256 and with CP268 was “inactive” each time. Also, the Potency result in the experiment with CP297, in the experiment with CP305, in the experiment on CP325, with HB3, in the experiment with PC15 and in the experiment with PC49 was “inactive” each time. The Potency result in the experiment with TAB109 was “inactive”.

On to `OCC(O)C(O)C(O)C(O)CO` (stereo not drawn), for which the values for the ratio activity, negative = inhibition in experiment [1] (at 38.3 µM (top of the series)) and in experiment [1] (setting [2]) were -3.36% and 1.06% (active), respectively. For the same molecule, the Potency entry in the experiment with AA1029, in the experiment on AS120, in the experiment with ATS189, with C2A, in the experiment on CP194 and with CP201 was “inactive” throughout. In addition, the Potency result in the experiment on CP203, with CP217, in the experiment with CP237, with CP250, in the experiment with CP256 and in the experiment with CP268 was “inactive” in each case. Besides, the Potency entry with CP297, in the experiment on CP305, in the experiment on CP325, in the experiment with HB3, in the experiment on PC15 and in the experiment with PC49 was “inactive” in each case. The Potency result with TAB109 is “inactive”.

For the molecule `NC(C(=O)O)C(O)c1ccc(O)c(O)c1` (stereo not drawn), the Potency entry (in [1] (setting [2]); in the experiment on PC15; in the experiment on PC49) was “inactive” throughout. Besides, in the experiment on CP297, the Potency was 16.9 µM (active).

On to `CCCCC(=O)OC1CCC2C3CCc4cc(O)ccc4C3CC[C@]12C` (stereo partly drawn), for which the Potency entry (in [1] (setting [2]); with AA1029; with C2A; with CP194; in the experiment with CP201; in the experiment on CP203) was “inactive” each time. Further, the Potency result in the experiment on CP217, with CP237, in the experiment on CP250, in the experiment with CP268, in the experiment with CP305 and with CP325 was “inactive” in each case. The Potency result in the experiment with HB3, with PC49 and with TAB109 was “inactive” throughout.

Consider `CCC1OC(=O)C[C@H](O)C(C)[C@@H](O[C@@H]2OC(C)C(O)C(N(C)C)C2O)C(CCN2CC(C)CC(C)C2)CC(C)C(=O)/C=C/C(C)=C\[C@@H]1COC1OC(C)C(O)C(OC)C1OC` (stereo partly drawn), for which the Potency in the experiment with C2A is 10 µM (active); with CP237 it was 5.01 µM (active); in the experiment on CP256, 8.91 µM (active); with TAB109, 4.47 µM (active). Also, the Potency entry with HB3 and in the experiment on PC15 was “inactive” throughout.

Turning to `CCOc1ccccc1O[C@@H](c1ccccc1)[C@@H]1CNCCO1`, the Potency entry (in [1] (setting [2]); in the experiment on CP201; with CP250; in the experiment on CP268; in the experiment on CP305; in the experiment on CP325) was “inactive” throughout. Also, the Potency entry in the experiment on HB3 was “inactive”. For the same molecule, the values for the Potency with AA1029, in the experiment on AS120 and in the experiment on PC49 were 5.62 µM (active), 11.2 µM (active) and 2.24 µM (active), respectively.

As to `CNC1CCc2cc(OC)c(OC)c(OC)c2-c2ccc(OC)c(=O)cc21` (stereo not drawn), the Potency in [1] (setting [2]) is 0.178 µM (active). For the same molecule, the Potency entry with AA1029, in the experiment on AS120, in the experiment on ATS189, with C2A, in the experiment on CP194 and with CP201 was “inactive” throughout. For the same molecule, the Potency entry in the experiment with CP203, with CP217, with CP250, in the experiment on CP256, in the experiment on CP268 and in the experiment with CP297 was “inactive” in each case. The Potency entry in the experiment with CP305, with CP325, with HB3, in the experiment on PC15, with PC49 and in the experiment on TAB109 was “inactive” throughout.

As to `CCN(CC)C(=O)[C@@]1(c2ccccc2)C[C@@H]1CN`, the Potency result (in experiment [1] (setting [2]); in the experiment with AA1029; in the experiment with AS120; in the experiment on ATS189; with C2A; in the experiment with CP194) was “inactive” each time. In addition, the Potency entry with CP201, in the experiment with CP203, with CP217, in the experiment with CP237, in the experiment on CP250 and in the experiment with CP256 was “inactive” throughout. In addition, the Potency result with CP268, with CP297, in the experiment on CP305, in the experiment with CP325, in the experiment with HB3 and with PC15 was “inactive” each time. Besides, the Potency result in the experiment with PC49 was “inactive”.
